Reference: ChEMBL document CHEMBL4513216, “Probing the Open Global Health Chemical Diversity Library for Multistage-Active Starting Points for Next-Generation Antimalarials” (ACS Infect Dis, 2020)
The campaign covered roughly 69,000 compounds. About 8,600 (12%) showed an effect of 50% or more. This excerpt belongs to a sample that is enriched for strong results.

Tested on: Plasmodium berghei
Assay: Screen against P. berghei liver stage (PbLuc), transformed with Luciferase, at 10uM
Type: functional, HepG2
Conditions: tested at 10 uM

| Structure (SMILES) | INHIBITION [%] |
| --- | --- |
| COc1ccc(C2CCCN2c2ccc(C#N)cn2)c(OC)c1 (centres undefined) | 37.7 |
| CCn1cc(-c2cc(C(F)(F)F)nc(NC3CCCC3)n2)c(C)n1 | 68.7 |
| Cc1sc(-n2cnnn2)c(C(=O)NC(C)C)c1C | 21.2 |
| CN(C)CCNC(=O)c1cc2n(n1)CCN(C(=O)CC(C)(C)C)C2 | -15.7 |
| O=C(NN1CCCc2ccccc21)c1c[nH]c(=O)[nH]1 | 32.3 |
| O=C(Cc1cccs1)N1CCn2cc(Cn3cccn3)nc2C1 | -2.72 |
| Cn1c(N2CCOCC2)nc2cc(C(=O)N3CCCOCC3)ccc21 | -24.6 |
| CC(C)c1cnc(CN2CCCC(c3cc(C(N)=O)[nH]n3)C2)o1 (centres undefined) | -0.113 |
| CCOc1ccc2oc(-c3cnn(C)c3C)c(O)c(=O)c2c1 | 0.207 |
| CO[C@@H]1CN(c2ccccc2)S(=O)(=O)[C@@]12CCN(C(=O)N(C)C)C2 | 51.7 |
| COCCN1CCc2nc(SCc3ccc(F)cc3)[nH]c(=O)c2C1 | 56.3 |
| N#Cc1ccccc1OCCN1CCCCC1Cn1cncn1 (centres undefined) | 6.56 |
| Cc1cc(NC(=O)NCCO)nn1-c1ccc(Cl)cc1Cl | 60.5 |
| COCC[C@]1(O)CCN(Cc2ccccn2)C[C@H]1C | 18.4 |
| CN(C)S(=O)(=O)N1CCCC(c2cccc(Cc3ccc(F)cc3)n2)C1 (centres undefined) | 96 |
| CCCS(=O)(=O)NCc1cccnc1Oc1ccc(C)nc1 | 1.93 |
| CC(=O)N(C)c1nc(Cn2nnnc2C(C)(C)C)cs1 | 24.2 |
| CCN(Cc1ccc2cccc(O)c2n1)CC1CCCO1 (centres undefined) | -13.5 |
| O=C(CCC1CCCC1)NCc1nnc2ccccn12 | 76.4 |
| COc1ccc(CN2C[C@@H]3C[C@H](C(=O)Nc4cccnc4)[C@H](C2)O3)cc1 | 28.7 |
| CC(C)CN1CC2(CCN(C(=O)c3nc4ncccn4n3)CC2)CC1=O | 56 |
| CN(C)S(=O)(=O)NCc1cccnc1Oc1ccc(F)cc1F | 31.7 |

| Structure (SMILES) | INHIBITION [%] |
| --- | --- |
| CCc1nc(C)c(-c2nccn2CC2CCN(C3CCCC3)CC2)[nH]1 | 22.5 |
| C=C(C)COc1ccc(C(=O)NCC2CC(CC)=NO2)cc1 (centres undefined) | 6.26 |
| CNc1nc(CNC(=O)Nc2ccc(OC)cc2C)cs1 | 21.5 |
| NCCc1cccc(CN2CCN(c3cccc(Cl)c3)C(=O)C2)c1 | 50.5 |
| CCC(C)N(Cc1sccc1C)C(=O)c1ccc(S(C)(=O)=O)cc1 (centres undefined) | 20.3 |
| Cn1nccc1CCC(=O)NC1CCCN(c2ccccn2)C1 (centres undefined) | 25.05 |
| COc1cccc(-c2noc(C3CCN(CC4CCCCC4)C3)n2)c1 (centres undefined) | 67.9 |
| Cc1noc(CNc2cc3c(cc2Cl)NC(=O)CO3)n1 | 3.13 |
| CS(=O)(=O)N1CCN(C(=O)c2cc(-c3cccs3)cs2)CC1 | 33.3 |
| O=C(O)c1cc(-c2ccc3c(c2)OCO3)cc(S(=O)(=O)NC2CC2)c1 | 8.74 |
| Cc1cc(-c2cnn(CCNC(=O)c3snnc3C)c2C2CC2)on1 | 21.9 |
| COCC(=O)N(C)Cc1cccc(Cl)c1 | 15 |
| O=C(NCCc1cccs1)[C@]12COC[C@H]1CN(C1CCOCC1)C2 | 61.1 |
| CN(CC(=O)N1CCOCC(CO)C1)Cc1ccc(F)cc1 (centres undefined) | -12.1 |
| CCn1ncc2c1CN(C(=O)Cc1ccccn1)CC2COC (centres undefined) | 18.3 |
| COCCN(Cc1ccccc1C)c1nc(C)nc2oc(C)nc12 | 74 |
| CCSc1ccc(NC(=O)N2CCCC2c2ccncc2)cn1 (centres undefined) | 35.2 |
| CCO[C@H]1CN(C)C[C@@H]1NC(=O)c1cc(C)nc2c(C)cccc12 | 24.3 |
| CC[C@@H]1N(CC2CCOCC2)CCC[C@]12CCC(=O)N2 | 49.7 |
| O=C(c1ccnnc1)N1C[C@H](Oc2ccccn2)[C@H]2OCCC[C@H]21 | -15.9 |
| CCC1=NN2C(=N)/C(=C/c3cccc(Cl)c3)C(=O)N=C2S1 | 37.7 |
| CCCc1nc(N2CCSCC2)c2c(n1)c(C)nn2CC | -3.47 |

| Structure (SMILES) | INHIBITION [%] |
| --- | --- |
| CCc1ccsc1C(=O)N1CCCN(Cc2nccn2CC)CC1 | 30.65 |
| COCC1CN(C(C)=O)CCN(c2cc(C)ncn2)C1 (centres undefined) | 24.4 |
| Cc1ccccc1NCc1nc2n(n1)CCCCC2 | 34.2 |
| CC(C)(CNC(=O)c1ccc(Cl)o1)NC(=O)OC(C)(C)C | -60.9 |
| CN(CC1CCN(CCO)CC1)CC(O)c1ccc(F)c(F)c1 (centres undefined) | 49.9 |
| Cc1nc(C)n(CC2CN(Cc3cscn3)CCO2)n1 (centres undefined) | 21.935 |
| CN(Cc1ccco1)[C@@H]1CN(CC2CCOCC2)C[C@@H]2CCCO[C@@H]21 | 38.1 |
| Cc1cc(-c2cnc(N3CCN(C)CC3)nc2C(C)C)on1 | 47.95 |
| O=C(Cc1ccc2c(c1)OCO2)N1CCN(c2ccncc2)CC1 | 49 |
| O=C(N[C@@H]1CN(Cc2ccoc2)[C@@H]2CCCO[C@@H]21)C1CC1 | 11.2 |
| COc1c(C)cc(CNCc2ccnc(N3CCOCC3)c2)cc1C | 28.8 |
| CCOc1ccc(CN(C)C2CCN(c3cc(C)nn3C)C2=O)cc1 (centres undefined) | 24.7 |
| O=S(=O)(c1ccc(-c2cnco2)cc1)N1CCCC2(CCNCC2)CC1 | 52.7 |
| CN(C)CC1CN(Cc2coc(-c3ccccc3)n2)CCO1 (centres undefined) | -3.2 |
| CC(=O)N1CCc2nc(C3CCN(C(=O)c4ccccc4)C3)ncc2C1 (centres undefined) | -29.8 |
| CCc1ncc(CN2CCN(CCOC)CC2)cn1 | 11.1 |
| CCO[C@@H]1CC[C@H]2[C@H]1OCCN2CC1CCC1 | 54.7 |
| CCc1cc(N2CCC(NCCSc3nnnn3C)CC2)nc(C)n1 | 61.8 |
| CN1CCO[C@@H]2CN(C(=O)c3ccc4ncccc4c3)CC[C@@H]2C1 | 58.4 |
| Cc1cccc(CN2C(=O)C[C@@H]3[C@@H]2CCN3Cc2ccsc2)n1 | 46.9 |
| Cn1cc(C(=O)N2CCCC(c3ccncc3)C2)cn1 (centres undefined) | -16.5 |
| Cn1nccc1CN1CCOC(c2cccc(-c3cncnc3)n2)C1 (centres undefined) | 16.55 |

| Structure (SMILES) | INHIBITION [%] |
| --- | --- |
| COc1ccc(C)cc1NC(=O)C1CSc2ncc(C)c(=O)n2C1 (centres undefined) | 5.36 |
| CCc1cnc(CN(C(C)=O)C2CCN(CCc3ccncc3)C2)o1 (centres undefined) | 42.9 |
| Cc1ccc(-c2noc(CN3CCC(c4ccn[nH]4)CC3)n2)cc1 | 12.8 |
| Cc1cccc(=O)n1CCCNc1ncnc2c1CCNCC2 | -1.98 |
| CN1C(=O)CC(c2cnn(C)c2)C12CCN(C(=O)c1cscn1)CC2 (centres undefined) | 61.4 |
| CC(C)c1nn(C)cc1CNCc1ccnc(N(C)C)c1 | 23.7 |
| CN(C)C(=O)CC1CC2(CCN(Cc3ccoc3)CC2)c2ccccc21 (centres undefined) | -6.23 |
| Cc1c(C2c3nc[nH]c3CCN2CCOCc2ccccc2)cnn1C (centres undefined) | 27.5 |
| O=C(c1cccs1)N1CC[C@@H]2[C@H]1CCC(=O)N2c1ccccc1 | 40.3 |
| COc1ccc2c(c1)OC1(CCN(Cc3cccc(C)c3)CC1)CC2=O | 37.2 |
| CC(=O)N(C)Cc1ccccc1NCc1c(C)noc1C | -16.1 |
| Cc1cccc2c(CCNC(=O)NCCC[S+](C)[O-])c[nH]c12 (centres undefined) | 51 |
| CN(C)C(=O)c1ccc(NCCNc2ccc3ccccc3n2)nc1 | 8.13 |
| O=C(NCCC1=CCCCC1)Nc1cc(C(F)(F)F)c[nH]c1=O | 7.27 |
| COc1ccc(CCC(=O)N2CCNCC2C(=O)N2CCOCC2)cc1 (centres undefined) | 30.3 |
| N#Cc1cccc(OC23CCCN(CC2)C3)c1 (centres undefined) | 21.2 |
| c1cc(CN2CCc3ncc(CN4CCOCC4)n3CC2)cs1 | -36 |
| Cc1cc(N2CCCC2c2nnc3n2CCCCC3)nc(N)n1 (centres undefined) | 63.6 |
| Cc1cc(C)n(-c2ccc(N3CCCSCC3)nc2)n1 | 25.8 |
| Cc1cccc(C(C)C)c1NC(=O)CN(C)C(C)c1nccs1 (centres undefined) | 73.6 |
| Cc1nc(CN(C)C2CCN(Cc3ccc(Cl)s3)C2)no1 (centres undefined) | -35.7 |
| COCC(C)(O)CNC(=O)c1cc(-c2ccc(F)cc2)nn1C (centres undefined) | -89.3 |

| Structure (SMILES) | INHIBITION [%] |
| --- | --- |
| CC(C)c1n[nH]c(C2CN(C(=O)c3cc4c(s3)CCC4)CCO2)n1 (centres undefined) | 52.3 |
| Cc1ccc(C2(CN3CCN(Cc4cncn4C)CC3)CC2)cc1 | -32.7 |
| CC(C)(C)c1nc(CNC2CCCN(c3cccnn3)C2)no1 (centres undefined) | 79.2 |
| O=C1CCCN1CCCC(=O)N1CCCCC1c1ccc(F)cc1 (centres undefined) | 74.9 |
| CCOc1ccc(CN2CCOCC2c2[nH]ncc2C)cc1CO (centres undefined) | 29.65 |
| Cc1nnsc1C(=O)NCc1nn(C2CCCC2)c2c1CCCC2 | 49.4 |
| CC(C)c1nc(CN(C)C2CCN(Cc3nnc(C4CC4)o3)C2)no1 (centres undefined) | -25.9 |
| OC1(CN2CCCC2)COCCN(c2cc(C(F)(F)F)ccn2)C1 (centres undefined) | -16 |
| CN1C(=O)CCC12CCN(c1ccc(C#N)cn1)CC2 | 38.5 |
| Cc1cnn(C2CCCN(C(=O)CCc3c(C)noc3C)C2)c1 (centres undefined) | 16.8 |
| CCc1nc(C)cn1C(=O)Nc1ccc(C)cc1 | -4.82 |
| CCS(=O)(=O)NC1CCCN(c2ccc(F)cc2C)C1=O (centres undefined) | 5.29 |
| Cc1n[nH]c(C2CN(C(=O)Cn3ccccc3=O)CCO2)n1 (centres undefined) | 34.5 |
| COc1ccc(CN2C[C@@H](OCc3ccccn3)[C@H]3COC[C@H]32)cc1 | 34.7 |
| Cc1ccc(OCCN(C)Cc2nc3c(cnn3C)c(=O)[nH]2)cc1 | 23.7 |
| Cc1cc(NC(=O)NCCCSc2nncn2C)no1 | 15 |
| Cc1ccc(CN2C[C@@H]3CCCO[C@@H]3[C@H](N(C)Cc3ccco3)C2)o1 | 18.5 |
| CCN1CC(C(=O)NCCc2csc(-c3ccncc3)n2)CCC1=O (centres undefined) | 1.86 |
| CC(=O)NCCC1CCCCN1S(=O)(=O)c1ccc2ccccc2c1 (centres undefined) | 29 |
| CCc1ccc(O)c(C(=O)N2CCN(CC(=O)N(CC)CC)CC2)c1 | 56.6 |
| CC(C)(O)CCc1cccc(C(=O)NCCC2=CSC3=NCCCN23)c1 | 31.2 |
